Measurements from PubChem BioAssay (NCI).
Compounds without any hit were thinned out: in the full panel of roughly 79,000, 15% have a hit. The source made the active and inactive calls. Cut-off read from the data, not from the text of the source: active = growth inhibition above about 70%; inactive = the rest.

How the values were obtained:
[1] = NCI Yeast Anticancer Drug Screen. Data for the mec2-1 strain (AID 157); settings: S. cerevisiae mec2-1 strain, stronger effect = higher value
Procedure, shortened: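 Compounds were applied to mec2-1 yeast cells. Their growth was then compared with that of vehicle-treated cultures to give growth inhibition.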

[2] = NCI Yeast Anticancer Drug Screen. Data for the rad14 strain (AID 159);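 note: 0% = growth of vehicle-treated control cultures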; settings: S. cerevisiae rad14 strain growth inhibition, stronger effect = higher value
Procedure, shortened: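 A mutant yeast strain defective in DNA damage repair is treated with compound; inhibition of its growth is scored against untreated, vehicle-exposed cultures.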

[3] = NCI Yeast Anticancer Drug Screen. Data for the sgs1 mgt1 strain (AID 161);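 note: 0% = growth of cultures given vehicle only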; settings: S. cerevisiae sgs1 mgt1 strain, stronger effect = higher value
Procedure, shortened: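 This yeast growth screen uses a strain with defined DNA-repair lesions; compound-treated growth is compared with vehicle-treated growth.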

[4] = NCI Yeast Anticancer Drug Screen. Data for the cln2 rad14 strain (AID 165);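 note: 0% = growth equal to vehicle treated cultures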; settings: S. cerevisiae cln2 rad14 strain, stronger effect = higher value
Procedure, shortened: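 Strain: cln2 rad14 yeast, altered in cell cycle control and DNA damage repair. Read-out: growth inhibition vs vehicle.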

[5] = NCI Yeast Anticancer Drug Screen. Data for the bub3 strain (AID 167); settings: S. cerevisiae bub3 mutant strain, stronger effect = higher value
Procedure, shortened: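 Steps: expose the mutant yeast strain to compound; grow alongside vehicle-treated cultures; measure growth; express inhibition against the vehicle cultures.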

[6] = NCI Yeast Anticancer Drug Screen. Data for the wt2 strain (AID 169);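 note: 0% = growth of vehicle-treated yeast cultures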; settings: S. cerevisiae wt2 strain growth inhibition, stronger effect = higher value
Procedure, shortened: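 Growth of compound-treated yeast is measured and expressed as inhibition relative to vehicle-only controls.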

[7] = NCI Yeast Anticancer Drug Screen. Data for the mlh1 strain (AID 171);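 note: 0% = growth of vehicle-treated control cultures of the same strain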; settings: S. cerevisiae mlh1 strain growth inhibition, stronger effect = higher value
Procedure, shortened: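 Test agents were incubated with yeast bearing a defined DNA damage repair or cell cycle control alteration; values are growth inhibition normalised to vehicle-treated cultures.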

[8] = NCI Yeast Anticancer Drug Screen. Data for the sgs1 strain (AID 173);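 note: 0% = growth of vehicle-only control cultures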; settings: S. cerevisiae sgs1 mutant, stronger effect = higher value
Procedure, shortened: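 Strain with an altered DNA repair or cell cycle pathway exposed to compound. Growth then measured. Value = inhibition versus vehicle control.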

[9] = NCI Yeast Anticancer Drug Screen. Data for the mlh1 rad18 strain (AID 175); settings: S. cerevisiae mlh1 rad18 strain growth inhibition, stronger effect = higher value
Procedure, shortened: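 A repair-deficient yeast strain is exposed to test compound, and growth is scored relative to vehicle-treated controls.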

[10] = NCI Yeast Anticancer Drug Screen. Data for the rad18 strain (AID 177); settings: S. cerevisiae rad18 mutant growth inhibition, stronger effect = higher value
Procedure, shortened: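 DNA-repair-defective yeast; compound treatment; growth inhibition scored against vehicle.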

[11] = NCI Yeast Anticancer Drug Screen. Data for the rad52 strain (AID 147);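 note: 0% = growth of vehicle-treated control cultures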; settings: S. cerevisiae rad52 mutant growth inhibition, stronger effect = higher value
Procedure, shortened: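 Growth of repair-deficient yeast cells was compared between compound-treated and vehicle-treated cultures to give percent inhibition.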

[12] = NCI Yeast Anticancer Drug Screen. Data for the wt1 strain (AID 149);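 note: 0% = growth of vehicle-treated wt1 cultures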; settings: S. cerevisiae wt1 strain (SPY 50644) growth inhibition, stronger effect = higher value
Procedure, shortened: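 Compounds are added to wt1 yeast cultures. Growth is then measured. Inhibition is expressed relative to vehicle-treated controls.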

[13] = NCI Yeast Anticancer Drug Screen. Data for the rad50EPP+ strain (AID 151);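 note: 0% = growth of vehicle-treated control cultures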; settings: S. cerevisiae rad50 mutant strain, stronger effect = higher value
Procedure, shortened: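 Measured: growth inhibition of rad50EPP+ yeast. Reference: vehicle-treated controls. Screen uses strains with defined genetic alterations in DNA damage repair or cell cycle control.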

[14] = NCI Yeast Anticancer Drug Screen. Data for the mgt1 strain (AID 153); settings: S. cerevisiae mgt1 mutant growth inhibition, stronger effect = higher value
Procedure, shortened: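 Compounds were applied to mgt1 mutant yeast, and growth was then compared against vehicle-treated control cultures to give percent inhibition.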

[15] = NCI Yeast Anticancer Drug Screen. Data for the rad50 strain (AID 155);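 note: 0% = growth of vehicle-only cultures of the same strain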; settings: S. cerevisiae rad50 strain growth inhibition, stronger effect = higher value
Procedure, shortened: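 Inhibition values express reduced yeast growth in compound-treated cultures relative to vehicle-treated controls.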

[16] = NCI Yeast Anticancer Drug Screen. Data for the CLN2oe strain (AID 163);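 note: 0% = growth of vehicle-only control cultures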; settings: S. cerevisiae CLN2oe strain, stronger effect = higher value
Procedure, shortened: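 Cells of an engineered yeast line with disturbed cell-cycle regulation are treated with compound. Inhibition of growth is then calculated relative to the vehicle-treated reference.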

[17] = at 5.0 µM (retest, dose inferred, filed as 0.5)
[18] = at 50.0 µM (retest, dose inferred, filed as 5.0)

Measured: growth inhibition

CCOC(=O)c1cc(-c2ccc(Cl)cc2)c([N+](=O)[O-])n1C
active: [1]; at 33.0 µM 96% | [1]; [18] 96% | [1]; at 50.0 µM 90.3% | [1]; at 100.0 µM 96% | [2]; at 33.0 µM 76% | [2]; at 100.0 µM 95% | [3]; at 50.0 µM 91.7% | [4]; [18] 95% | [4]; at 50.0 µM 89% | [5]; at 33.0 µM 74% | [5]; [18] 97% | [5]; at 50.0 µM 85.3% | [5]; at 100.0 µM 95% | [6]; at 33.0 µM 70% | [6]; at 100.0 µM 97% | [7]; at 33.0 µM 94% | [7]; at 100.0 µM 96% | [8]; at 33.0 µM 97% | [8]; at 100.0 µM 98% | [9]; [18] 97% | [9]; at 50.0 µM 87.9% | [10]; at 11.0 µM 71% | [10]; at 33.0 µM 95% | [10]; at 100.0 µM 96%
inactive: [1]; [17] -8% | [1]; at 11.0 µM 23% | [2]; at 1.2 µM -8% | [2]; at 3.7 µM -4% | [2]; at 11.0 µM 11% | [3]; [17] 10% | [3]; [18] 50% | [4]; [17] 15% | [5]; at 1.2 µM -6% | [5]; at 3.7 µM -29% | [5]; [17] -22% | [5]; at 11.0 µM -9% | [6]; at 1.2 µM 6% | [6]; at 3.7 µM 13% | [6]; at 11.0 µM 13% | [7]; at 1.2 µM 28% | [7]; at 3.7 µM 36% | [7]; at 11.0 µM 56% | [8]; at 1.2 µM 27% | [8]; at 3.7 µM 29% | [8]; at 11.0 µM 58% | [9]; [17] 45% | [10]; at 1.2 µM 3% | [10]; at 3.7 µM 37%

O=C(NNc1ccnc2cc(Cl)ccc12)/C(=C\c1ccccc1Cl)NC(=O)c1ccccc1
active: [13]; at 11.0 µM 91% | [13]; at 33.0 µM 95% | [13]; at 100.0 µM 89% | [15]; at 50.0 µM 86.1% | [3]; at 50.0 µM 73% | [16]; at 11.0 µM 70% | [16]; at 33.0 µM 76% | [16]; at 100.0 µM 83% | [5]; at 33.0 µM 76% | [5]; [18] 80% | [5]; at 50.0 µM 85.8% | [5]; at 100.0 µM 76% | [9]; at 50.0 µM 90.1%
inactive: [11]; at 1.2 µM 15% | [11]; at 3.7 µM 11% | [11]; at 11.0 µM 40% | [11]; at 33.0 µM 38% | [11]; at 100.0 µM 38% | [12]; at 1.2 µM -80% | [12]; at 3.7 µM -1% | [12]; at 11.0 µM 6% | [12]; at 33.0 µM 21% | [12]; at 100.0 µM 28% | [13]; at 1.2 µM 17% | [13]; at 3.7 µM 55% | [14]; at 1.2 µM 2% | [14]; at 3.7 µM 23% | [14]; at 11.0 µM 32% | [14]; at 33.0 µM 61% | [14]; at 100.0 µM 62% | [15]; at 1.2 µM -1% | [15]; at 3.7 µM 4% | [15]; [17] -11% | [15]; at 11.0 µM 14% | [15]; at 33.0 µM 33% | [15]; [18] -18% | [15]; at 100.0 µM 30% | [1]; at 1.2 µM -5% | [1]; at 3.7 µM -1% | [1]; [17] -16% | [1]; at 11.0 µM -1% | [1]; at 33.0 µM 20% | [1]; [18] -30% | [1]; at 50.0 µM 39.6% | [1]; at 100.0 µM 14% | [2]; at 1.2 µM -2% | [2]; at 3.7 µM 1% | [2]; at 11.0 µM 1% | [2]; at 33.0 µM 3% | [2]; at 100.0 µM 0% | [3]; [17] -8% | [3]; [18] -37% | [16]; at 1.2 µM 11% | [16]; at 3.7 µM 32% | [5]; at 1.2 µM 0% | [5]; at 3.7 µM 14% | [5]; [17] 5% | [5]; at 11.0 µM 50% | [6]; at 1.2 µM 4% | [6]; at 3.7 µM 28% | [6]; at 11.0 µM 45% | [6]; at 33.0 µM 38% | [6]; at 100.0 µM 31% | [7]; at 1.2 µM -1% | [7]; at 3.7 µM 0% | [7]; at 11.0 µM 7% | [7]; at 33.0 µM 26% | [7]; at 100.0 µM 24% | [8]; at 1.2 µM 1% | [8]; at 3.7 µM 6% | [8]; at 11.0 µM 13% | [8]; at 33.0 µM 38% | [8]; at 100.0 µM 38% | [9]; [17] -13% | [9]; [18] 7% | [10]; at 1.2 µM -1% | [10]; at 3.7 µM 10% | [10]; at 11.0 µM 34% | [10]; at 33.0 µM 64% | [10]; at 100.0 µM 67%

S=C(S)NN1CCOCC1
active: [11]; at 1.2 µM 84% | [13]; at 1.2 µM 96% | [13]; at 3.7 µM 80% | [13]; at 11.0 µM 86% | [13]; at 33.0 µM 84% | [13]; at 100.0 µM 89% | [15]; at 1.2 µM 87% | [15]; [17] 89% | [15]; at 50.0 µM 85.2% | [1]; at 1.2 µM 80% | [1]; at 50.0 µM 97.8% | [3]; [17] 92% | [3]; [18] 91% | [3]; at 50.0 µM 77.2% | [4]; [17] 83% | [4]; at 50.0 µM 87.5% | [5]; [17] 85% | [5]; [18] 70% | [5]; at 50.0 µM 96% | [7]; at 100.0 µM 72% | [9]; [17] 94% | [9]; [18] 92% | [9]; at 50.0 µM 86.8% | [10]; at 1.2 µM 87% | [10]; at 100.0 µM 72%
inactive: [11]; at 3.7 µM 68% | [11]; at 11.0 µM 35% | [11]; at 33.0 µM 38% | [11]; at 100.0 µM 50% | [12]; at 1.2 µM 43% | [12]; at 3.7 µM 29% | [12]; at 11.0 µM 35% | [12]; at 33.0 µM 51% | [12]; at 100.0 µM 60% | [14]; at 1.2 µM 52% | [14]; at 3.7 µM 39% | [14]; at 11.0 µM 30% | [14]; at 33.0 µM 21% | [14]; at 100.0 µM 18% | [15]; at 3.7 µM 57% | [15]; at 11.0 µM 29% | [15]; at 33.0 µM 23% | [15]; [18] 66% | [15]; at 100.0 µM 28% | [1]; at 3.7 µM 60% | [1]; [17] 65% | [1]; at 11.0 µM 32% | [1]; at 33.0 µM 28% | [1]; [18] -4% | [1]; at 100.0 µM 35% | [2]; at 1.2 µM 33% | [2]; at 3.7 µM 36% | [2]; at 11.0 µM 34% | [2]; at 33.0 µM 42% | [2]; at 100.0 µM 52% | [4]; [18] 22% | [5]; at 1.2 µM 69% | [5]; at 3.7 µM 59% | [5]; at 11.0 µM 31% | [5]; at 33.0 µM 7% | [5]; at 100.0 µM 8% | [6]; at 1.2 µM 64% | [6]; at 3.7 µM 31% | [6]; at 11.0 µM 26% | [6]; at 33.0 µM 34% | [6]; at 100.0 µM 31% | [7]; at 1.2 µM 63% | [7]; at 3.7 µM 30% | [7]; at 11.0 µM 30% | [7]; at 33.0 µM 34% | [10]; at 3.7 µM 67% | [10]; at 11.0 µM 67% | [10]; at 33.0 µM 50%
